Several values for one entry are separate records, joined by “and”; a condition that tells them apart may be missing. Identical values can stand only once. Compounds without any hit were thinned out: in the full panel of roughly 83,000, 20% have a hit.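 Growth was measured after 48 h exposure to one concentration of compound in 96-well plates. Values under 10 count as active.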 Activity calls are given as the source filed them.
What was measured:
Assay in all cases: NCI-60 one-dose screen, 48 h (100 = growth as untreated, 0 = no growth, -100 = all killed)
HCT-15 colon = tested on: HCT-15 colon
HT29 colon = tested on: HT29 colon
SNB-75 CNS = tested on: SNB-75 CNS
SNB-19 CNS = tested on: SNB-19 CNS
U251 CNS = tested on: U251 CNS
PC-3 prostate = tested on: PC-3 prostate
SK-MEL-5 melanoma = tested on: SK-MEL-5 melanoma
UACC-62 melanoma = tested on: UACC-62 melanoma
LOX IMVI melanoma = tested on: LOX IMVI melanoma
SK-MEL-28 melanoma = tested on: SK-MEL-28 melanoma
SK-MEL-2 melanoma = tested on: SK-MEL-2 melanoma
EKVX NSCLC = tested on: EKVX NSCLC
SN12C renal = tested on: SN12C renal
UO-31 renal = tested on: UO-31 renal
TK-10 renal = tested on: TK-10 renal
ACHN renal = tested on: ACHN renal
CAKI-1 renal = settings: 10 µM unless noted
A498 renal = tested on: A498 renal
CCRF-CEM leukemia = tested on: CCRF-CEM leukemia
MOLT-4 leukemia = tested on: MOLT-4 leukemia

Nc1[nH]nc(Nc2ccccc2)c1-c1nc2ccccc2s1
growth (HCT-15 colon; 10 µM unless noted): 11.1% (inactive)
growth (HT29 colon; 10 µM unless noted): 58.5% (inactive)
growth (SNB-75 CNS; 10 µM unless noted): 44.2% (inactive)
growth (SNB-19 CNS; 10 µM unless noted): 34% (inactive)
growth (U251 CNS; 10 µM unless noted): 22% (inactive)
growth (PC-3 prostate; 10 µM unless noted): 14.9% (inactive)
growth (SK-MEL-5 melanoma; 10 µM unless noted): 57.6% (inactive)
growth (UACC-62 melanoma; 10 µM unless noted): 27.2% (inactive)
growth (LOX IMVI melanoma; 10 µM unless noted): -79.1% (active)
growth (SK-MEL-28 melanoma; 10 µM unless noted): 35.4% (inactive)
growth (SK-MEL-2 melanoma; 10 µM unless noted): 26.8% (inactive)
growth (EKVX NSCLC; 10 µM unless noted): 19% (inactive)
growth (SN12C renal; 10 µM unless noted): 34.2% (inactive)
growth (UO-31 renal; 10 µM unless noted): 18.8% (inactive)
growth (TK-10 renal; 10 µM unless noted): 23% (inactive)
growth (ACHN renal; 10 µM unless noted): 15.5% (inactive)
growth (CAKI-1 renal): 25.1% (inactive)
growth (A498 renal; 10 µM unless noted): 46.8% (inactive)
growth (CCRF-CEM leukemia; 10 µM unless noted): 8.45% (active)
growth (MOLT-4 leukemia; 10 µM unless noted): 4.06% (active)

O=C(/C=C/c1cccc(Oc2ccc(Cl)cc2)c1)c1ccccc1
growth (HCT-15 colon; 10 µM): 80.8% (inactive)
growth (HCT-15 colon; 100 µM): -72.6% (active)
growth (HT29 colon; 10 µM): 84.2% (inactive)
growth (HT29 colon; 100 µM): -67% (active)
growth (SNB-75 CNS; 10 µM): 82.8% (inactive)
growth (SNB-75 CNS; 100 µM): -94.8% (active)
growth (SNB-19 CNS; 10 µM): 90.5% (inactive)
growth (SNB-19 CNS; 100 µM): -77.3% (active)
growth (U251 CNS; 10 µM): 76% (inactive)
growth (U251 CNS; 100 µM): -100% (active)
growth (PC-3 prostate; 10 µM): 84.5% (inactive)
growth (PC-3 prostate; 100 µM): -72.3% (active)
growth (SK-MEL-5 melanoma; 10 µM): 105% (inactive)
growth (SK-MEL-5 melanoma; 100 µM): -97.3% (active)
growth (UACC-62 melanoma; 10 µM): 100% (inactive)
growth (UACC-62 melanoma; 100 µM): -71.9% (active)
growth (LOX IMVI melanoma; 10 µM): 38.2% (inactive)
growth (LOX IMVI melanoma; 100 µM): -99.3% (active)
growth (SK-MEL-28 melanoma; 10 µM): 101% (inactive)
growth (SK-MEL-28 melanoma; 100 µM): -82.2% (active)
growth (SK-MEL-2 melanoma; 10 µM): 109% (inactive)
growth (SK-MEL-2 melanoma; 100 µM): -59.8% (active)
growth (EKVX NSCLC; 10 µM): 110% (inactive)
growth (EKVX NSCLC; 100 µM): -79.6% (active)
growth (SN12C renal; 10 µM): 111% (inactive)
growth (SN12C renal; 100 µM): -63.7% (active)
growth (UO-31 renal; 10 µM): 86.2% (inactive)
growth (UO-31 renal; 100 µM): -99.8% (active)
growth (TK-10 renal; 10 µM): 105% (inactive)
growth (TK-10 renal; 100 µM): -99.2% (active)
growth (ACHN renal; 10 µM unless noted): 99.3% (inactive)
growth (A498 renal; 10 µM): 99.2% (inactive)
growth (A498 renal; 100 µM): -95.3% (active)
growth (CCRF-CEM leukemia; 10 µM unless noted): -10.5% [100 µM] (active)
growth (MOLT-4 leukemia; 10 µM): 62.6% (inactive)
growth (MOLT-4 leukemia; 100 µM): -2.97% (active)

O=C(CCl)N(O)c1ccc(/C=C/c2ccccc2)cc1
growth (HCT-15 colon; 10 µM unless noted): 78.3% (inactive) and 66.3% (inactive)
growth (HT29 colon; 10 µM unless noted): 73.1% (inactive) and 38.7% (inactive)
growth (SNB-75 CNS; 10 µM unless noted): 95.9% (inactive) and 96.3% (inactive)
growth (SNB-19 CNS; 10 µM unless noted): 90.1% (inactive) and 86.7% (inactive)
growth (U251 CNS; 10 µM unless noted): 81.5% (inactive) and 73.5% (inactive)
growth (PC-3 prostate; 10 µM unless noted): 85.7% (inactive) and 86.6% (inactive)
growth (SK-MEL-5 melanoma; 10 µM unless noted): 68.6% (inactive) and 65.3% (inactive)
growth (UACC-62 melanoma; 10 µM unless noted): 74.6% (inactive) and 72.2% (inactive)
growth (LOX IMVI melanoma; 10 µM unless noted): 46.8% (inactive) and 36.1% (inactive)
growth (SK-MEL-28 melanoma; 10 µM unless noted): 107% (inactive) and 112% (inactive)
growth (SK-MEL-2 melanoma; 10 µM unless noted): 88.1% (inactive) and 77.7% (inactive)
growth (EKVX NSCLC; 10 µM unless noted): 81.7% (inactive)
growth (SN12C renal; 10 µM unless noted): 63.3% (inactive) and 48.8% (inactive)
growth (UO-31 renal; 10 µM unless noted): 66.4% (inactive) and 65.2% (inactive)
growth (TK-10 renal; 10 µM unless noted): 89.7% (inactive) and 81.1% (inactive)
growth (ACHN renal; 10 µM unless noted): 97.8% (inactive) and 87.6% (inactive)
growth (CAKI-1 renal): 95.3% (inactive) and 91.1% (inactive)
growth (A498 renal; 10 µM unless noted): 69.2% (inactive) and 87.1% (inactive)
growth (CCRF-CEM leukemia; 10 µM unless noted): -4.68% (active) and 10.3% (inactive)
growth (MOLT-4 leukemia; 10 µM unless noted): 7.08% (active) and 12.4% (inactive)

CC(=O)/C=C/c1ccc(OCc2ccc(C(C)(C)C)cc2)cc1
growth (HCT-15 colon; 10 µM): 64.7% (inactive)
growth (HCT-15 colon; 100 µM): 22.2% (inactive)
growth (HT29 colon; 10 µM): 42.4% (inactive)
growth (HT29 colon; 100 µM): 8.01% (active)
growth (SNB-75 CNS; 10 µM): 94.7% (inactive)
growth (SNB-75 CNS; 100 µM): -11.6% (active)
growth (SNB-19 CNS; 10 µM): 98.5% (inactive)
growth (SNB-19 CNS; 100 µM): 28.5% (inactive)
growth (U251 CNS; 10 µM): 88.9% (inactive)
growth (U251 CNS; 100 µM): 37.7% (inactive)
growth (PC-3 prostate; 10 µM): 79.1% (inactive)
growth (PC-3 prostate; 100 µM): 14% (inactive)
growth (SK-MEL-5 melanoma; 10 µM): 50.3% (inactive)
growth (SK-MEL-5 melanoma; 100 µM): -6.85% (active)
growth (UACC-62 melanoma; 10 µM): 74.2% (inactive)
growth (UACC-62 melanoma; 100 µM): -3.4% (active)
growth (LOX IMVI melanoma; 10 µM): 62.3% (inactive)
growth (LOX IMVI melanoma; 100 µM): 32% (inactive)
growth (SK-MEL-28 melanoma; 10 µM): 85.5% (inactive)
growth (SK-MEL-28 melanoma; 100 µM): -1.32% (active)
growth (SK-MEL-2 melanoma; 10 µM): 91.5% (inactive)
growth (SK-MEL-2 melanoma; 100 µM): -21.6% (active)
growth (EKVX NSCLC; 10 µM): 95.1% (inactive)
growth (EKVX NSCLC; 100 µM): 24.8% (inactive)
growth (SN12C renal; 10 µM): 80% (inactive)
growth (SN12C renal; 100 µM): 28.1% (inactive)
growth (UO-31 renal; 10 µM): 68.6% (inactive)
growth (UO-31 renal; 100 µM): 14.8% (inactive)
growth (TK-10 renal; 10 µM): 111% (inactive)
growth (TK-10 renal; 100 µM): 55.1% (inactive)
growth (ACHN renal; 10 µM unless noted): 82.6% (inactive)
growth (A498 renal; 10 µM): 80.4% (inactive)
growth (A498 renal; 100 µM): -94.2% (active)
growth (CCRF-CEM leukemia; 10 µM unless noted): 28% [100 µM] (inactive)
growth (MOLT-4 leukemia; 10 µM): 68.3% (inactive)
growth (MOLT-4 leukemia; 100 µM): 13.1% (inactive)

CN(C)CCNc1ncc(F)c(-c2cnc3cc(-c4cnn(C)c4)ccn23)n1
growth (HCT-15 colon; 0.005 µM): 99.2% (inactive)
growth (HCT-15 colon; 30 µM): 31.2% (inactive)
growth (SNB-75 CNS; 0.005 µM): 100% (inactive)
growth (SNB-75 CNS; 30 µM): 50% (inactive)
growth (SNB-19 CNS; 0.005 µM): 97% (inactive)
growth (SNB-19 CNS; 30 µM): 73.4% (inactive)
growth (U251 CNS; 0.005 µM): 96.3% (inactive)
growth (U251 CNS; 30 µM): 75.9% (inactive)
growth (PC-3 prostate; 0.005 µM): 103% (inactive)
growth (PC-3 prostate; 30 µM): 44.9% (inactive)
growth (SK-MEL-5 melanoma; 10 µM unless noted): 101% [0.005 µM] (inactive)
growth (UACC-62 melanoma; 0.005 µM): 98% (inactive)
growth (UACC-62 melanoma; 30 µM): 82.7% (inactive)
growth (LOX IMVI melanoma; 0.005 µM): 98.6% (inactive)
growth (LOX IMVI melanoma; 30 µM): 19.9% (inactive)
growth (SK-MEL-28 melanoma; 0.005 µM): 105% (inactive)
growth (SK-MEL-28 melanoma; 30 µM): 96.7% (inactive)
growth (SK-MEL-2 melanoma; 0.005 µM): 109% (inactive)
growth (SK-MEL-2 melanoma; 30 µM): 64.6% (inactive)
growth (EKVX NSCLC; 0.005 µM): 97% (inactive)
growth (EKVX NSCLC; 30 µM): 70.1% (inactive)
growth (SN12C renal; 0.005 µM): 98.4% (inactive)
growth (SN12C renal; 30 µM): 30.7% (inactive)
growth (UO-31 renal; 0.005 µM): 94% (inactive)
growth (UO-31 renal; 30 µM): 17.1% (inactive)
growth (TK-10 renal; 0.005 µM): 105% (inactive)
growth (TK-10 renal; 30 µM): 56.4% (inactive)
growth (ACHN renal; 0.005 µM): 96.7% (inactive)
growth (ACHN renal; 30 µM): 15.5% (inactive)
growth (A498 renal; 0.005 µM): 99% (inactive)
growth (A498 renal; 30 µM): 41.9% (inactive)
growth (CCRF-CEM leukemia; 0.005 µM): 101% (inactive)
growth (CCRF-CEM leukemia; 30 µM): 14.1% (inactive)
growth (MOLT-4 leukemia; 0.005 µM): 104% (inactive)
growth (MOLT-4 leukemia; 30 µM): 1.39% (active)

From PubChem BioAssay (NCI)
